According to the supplement of paper PMC6555819:

tested on: RARb:RXRa (NR concentration 270 nM, RXRa partner concentration 90 nM); assay: PBM binding z-score (relative to random genomic background probes); higher = stronger binding; sequences stand for … in GC…GCGATTGACAGCGTAGAATGAAGG
Outline: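 Scanned fluorescence from custom Agilent 4×180K protein-binding microarrays was regression-normalized. Binding z-scores use random background probes as reference. Ligand-free nuclear receptor dimers were incubated on the arrays for 1 h and detected with antibodies against each partner (one per run).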

Sequence	PBM binding z-score
AATACTGGGTCATCGTAGGCCAGAGTACGCACAG	3.49
CAGCCTAGGTCAGGGCCGGTATAGGAGGAACGTT	3.33
TAGCCTAGTTCATTGGGCCAGTATAGTACGCATC	1.17
ATCGAAAGGTCGAAGTGAGTATAGAGAAAGGGAA	3.55
GCTAGTTGGTCAGTAACAGGTCACACACCGGTCG	2.24
GCTAGTTGTTCAGTAAAAGGTCACACACCGGTCG	3.91
CCGACTGAGGCATAAGGTTACCATAAGCCAGCCC	0.876
GATACAGGGTCAGCTAAAGGCCAGAGTATGGAAA	4.26
CCGACTGGAGCAAAGGTTACCATACTCAGTACGA	1.74
CGTCCAAGGTCAGAGAGGTCAGTGGATGCCGAGT	5.38
ACTAGTTGGTCAGCTGAGGTCACCCACAATTCGG	3.58
ATCTCTTGGTAAAGTTCAGTGAAAGATCGATAGA	2.82
CAAACTAGGTCAAGAGGTCGAAGTCCGCTTCCCG	4.44
TAGTCTAGGTCATGCGGGCCAGTATAGTGTCGGC	3.85
CCCACTGGGCCAAAGGTCATTGATTCCAATGCTC	4.39
ACTAGCAGGCCAAGTTTGGGTCACTCTAACAAAG	1.91
CATACAGGGTCAGCTAGTCCAGAGTAGGGACGGC	3.94
GCTGCTAGGTCAAATGATGGTCAGCTAAAGCTCG	4.13
TGAAAGAGGTTAAAGATCAGGGAACGTGGCGTCG	2.67
AGAACGAGGGCAATGAATTGATAGCACGGGTGGC	2.01

Sequence	PBM binding z-score
ATATGTGGGTTACATCCGGGTCATTCAGGCTATG	2.01
ATACCAGGGTGATCGTGAGGTCGTTGATACTAAC	1.23
TCTAGCAGGCCAGACGGTCACTCAAGAGGTACGG	1.04
ACTATTAGTTGAAACGAGGGCAACCGATAGGTTG	1.27
GCTGCTAGGTCAACTGATAGTCAGCTAAAGCTCG	4.09
GCTAGCGGGCCATTTGGGTCACTCAATGACGGGC	1.26
CCGACTGGGGCTTAAGGTTACCATAAGCCAGCCC	0.868
CGAACGAGGGCATGTGTTGATAGCAAATGCCGAT	1.81
CAAACTAGGTCAAGGGTCAAAGTCGAGCCAACCA	5.38
AGAACGAGGGCAATGAGTTGATAGAACGGGTGGC	1.83
ATCTCTATGTAAAGTTCAGTGAAAGATCGATAGA	2.55
GCTTGTAGATCAAGGTTAAGAAAGACTAAGCTAA	0.759
GCTATTAGTTGAAGGGGCAACCGAATGATTCTCG	0.759
AGTCAAAGTTCACTAGGTACCGTAAGATTCAGCT	4.74
TAGCCTAGGTCAGATCGGGCCTGTATACGCTATA	2.8
TCATATAGGTAAAGGTGTAAGTCGAACGATATGA	0.413
GCGACTGGGGCATCAGCAGGTTACCATAACTTAA	0.697
GCAGACAGGTGAAACGCAGGTAAATCAGGGTGGC	0.472
CAAACTAGGTCACCGGAAGGTCAAAGTCCGCATG	5.37
ACTATTAGTTGACTTAGGGTAACCGATACGACGC	0.582
